Data on one compound can be found in ChEMBL document CHEMBL1961873, “Compounds: GSK PKIS; Assays: Nanosyn kinase panel” (2012).

Test [1] concerns the target Sphingosine kinase 1 (Homo sapiens) (UniProt Q9NYA1). The following applies: at 1 µM.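 Also: mean SPHK1 inhibition value reported from the GSK PKIS kinase panel screen.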
Test [2] has as its target T1, Sphingosine kinase 2 (Homo sapiens) (UniProt Q9NRA0).
T1 sequence (whole entry): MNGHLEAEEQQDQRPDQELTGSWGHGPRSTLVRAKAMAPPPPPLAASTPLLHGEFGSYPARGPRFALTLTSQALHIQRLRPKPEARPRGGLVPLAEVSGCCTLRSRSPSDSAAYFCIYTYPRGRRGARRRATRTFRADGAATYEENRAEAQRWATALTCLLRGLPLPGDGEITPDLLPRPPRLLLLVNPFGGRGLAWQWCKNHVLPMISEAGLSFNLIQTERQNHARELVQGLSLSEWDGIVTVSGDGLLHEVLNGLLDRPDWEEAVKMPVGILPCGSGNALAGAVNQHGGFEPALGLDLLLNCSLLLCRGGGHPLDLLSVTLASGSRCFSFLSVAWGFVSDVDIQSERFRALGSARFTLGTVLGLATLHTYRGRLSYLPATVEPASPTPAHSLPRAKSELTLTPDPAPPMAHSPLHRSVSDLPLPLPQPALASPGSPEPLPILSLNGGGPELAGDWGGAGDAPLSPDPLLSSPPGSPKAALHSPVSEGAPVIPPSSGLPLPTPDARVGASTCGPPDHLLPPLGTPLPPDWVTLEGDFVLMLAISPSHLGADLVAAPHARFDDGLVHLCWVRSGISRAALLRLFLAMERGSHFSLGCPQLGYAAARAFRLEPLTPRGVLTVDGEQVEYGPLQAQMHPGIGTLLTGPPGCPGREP
As to conditions: at 0.1 µM.

The target of test [3] is T1, Sphingosine kinase 2 (Homo sapiens). The following applies: at 1 µM.
Test [4] deals with Casein kinase II subunit alpha (Homo sapiens) (UniProt P68400). The following applies: at 0.1 µM.
For test [5] the target is unchanged. As to conditions: at 1 µM.
The target in test [6] is T2, Inhibitor of nuclear factor kappa-B kinase subunit alpha (Homo sapiens) (UniProt O15111).
T2 sequence (whole entry): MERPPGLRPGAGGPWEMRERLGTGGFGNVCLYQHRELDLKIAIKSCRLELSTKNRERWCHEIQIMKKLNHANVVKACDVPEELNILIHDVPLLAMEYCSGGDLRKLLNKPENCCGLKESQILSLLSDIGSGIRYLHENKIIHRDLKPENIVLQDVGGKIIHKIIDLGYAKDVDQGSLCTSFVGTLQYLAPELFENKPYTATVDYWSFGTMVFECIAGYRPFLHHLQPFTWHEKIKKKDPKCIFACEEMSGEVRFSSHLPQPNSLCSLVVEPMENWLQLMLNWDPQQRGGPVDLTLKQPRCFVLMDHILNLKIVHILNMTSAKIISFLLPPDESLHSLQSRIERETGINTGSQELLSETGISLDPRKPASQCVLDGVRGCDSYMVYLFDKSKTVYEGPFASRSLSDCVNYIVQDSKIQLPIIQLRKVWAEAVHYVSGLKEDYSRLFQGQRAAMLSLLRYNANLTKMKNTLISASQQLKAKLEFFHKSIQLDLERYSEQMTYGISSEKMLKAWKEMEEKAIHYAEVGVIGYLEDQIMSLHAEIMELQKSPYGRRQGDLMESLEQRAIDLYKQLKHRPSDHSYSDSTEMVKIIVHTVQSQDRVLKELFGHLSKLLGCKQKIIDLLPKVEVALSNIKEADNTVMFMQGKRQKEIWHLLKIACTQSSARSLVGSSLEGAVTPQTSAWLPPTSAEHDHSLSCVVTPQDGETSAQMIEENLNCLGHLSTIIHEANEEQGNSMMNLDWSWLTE
As to conditions: at 0.1 µM.

Test [7] concerns the target T2, Inhibitor of nuclear factor kappa-B kinase subunit alpha (Homo sapiens). As to conditions: at 1 µM.
Test [8] deals with T3, Inhibitor of nuclear factor kappa-B kinase subunit beta (Homo sapiens) (UniProt O14920).
T3 sequence (whole entry): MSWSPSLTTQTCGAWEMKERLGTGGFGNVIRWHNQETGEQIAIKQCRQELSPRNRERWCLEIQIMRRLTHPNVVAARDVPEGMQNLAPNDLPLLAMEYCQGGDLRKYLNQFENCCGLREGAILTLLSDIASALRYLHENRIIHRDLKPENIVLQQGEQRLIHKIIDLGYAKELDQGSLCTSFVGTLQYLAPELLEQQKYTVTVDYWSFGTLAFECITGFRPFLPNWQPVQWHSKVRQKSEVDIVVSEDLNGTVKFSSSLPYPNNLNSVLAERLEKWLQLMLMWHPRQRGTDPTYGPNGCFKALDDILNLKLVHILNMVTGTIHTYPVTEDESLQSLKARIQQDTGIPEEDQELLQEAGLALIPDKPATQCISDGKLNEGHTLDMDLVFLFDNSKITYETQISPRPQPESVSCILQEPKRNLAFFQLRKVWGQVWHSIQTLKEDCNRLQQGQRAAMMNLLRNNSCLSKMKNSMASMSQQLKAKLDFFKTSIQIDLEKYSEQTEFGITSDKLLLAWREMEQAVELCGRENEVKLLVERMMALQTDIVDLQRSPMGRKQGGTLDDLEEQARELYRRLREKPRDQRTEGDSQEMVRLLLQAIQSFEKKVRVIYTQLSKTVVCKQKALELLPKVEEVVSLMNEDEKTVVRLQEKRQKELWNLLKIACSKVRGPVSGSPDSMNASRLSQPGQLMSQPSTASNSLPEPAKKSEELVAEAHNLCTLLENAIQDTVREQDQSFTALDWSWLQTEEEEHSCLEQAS
The following applies: at 0.1 µM.

Test [9] addresses T3, Inhibitor of nuclear factor kappa-B kinase subunit beta (Homo sapiens). As to conditions: at 1 µM.
Test [10] has as its target T4, Inhibitor of nuclear factor kappa-B kinase subunit epsilon (Homo sapiens) (UniProt Q14164).
T4 sequence (whole entry): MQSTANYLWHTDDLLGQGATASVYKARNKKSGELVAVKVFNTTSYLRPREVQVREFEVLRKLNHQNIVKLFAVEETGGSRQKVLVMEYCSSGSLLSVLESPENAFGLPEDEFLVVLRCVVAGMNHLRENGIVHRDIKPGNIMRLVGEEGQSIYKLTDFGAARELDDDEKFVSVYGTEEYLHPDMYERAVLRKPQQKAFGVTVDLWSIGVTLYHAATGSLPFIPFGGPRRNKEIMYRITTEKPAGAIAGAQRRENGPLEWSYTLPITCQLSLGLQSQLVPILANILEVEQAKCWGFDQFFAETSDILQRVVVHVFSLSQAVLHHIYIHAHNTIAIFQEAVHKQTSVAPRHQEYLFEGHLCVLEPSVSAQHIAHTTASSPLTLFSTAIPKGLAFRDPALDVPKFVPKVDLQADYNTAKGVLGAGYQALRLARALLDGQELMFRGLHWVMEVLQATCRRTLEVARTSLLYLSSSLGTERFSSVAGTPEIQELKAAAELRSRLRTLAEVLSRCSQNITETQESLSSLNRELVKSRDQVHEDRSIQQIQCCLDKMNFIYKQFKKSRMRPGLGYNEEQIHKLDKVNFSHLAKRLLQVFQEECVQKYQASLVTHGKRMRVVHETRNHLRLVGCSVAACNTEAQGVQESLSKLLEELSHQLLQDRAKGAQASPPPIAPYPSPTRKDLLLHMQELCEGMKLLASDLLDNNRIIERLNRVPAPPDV
As to conditions: at 0.1 µM.

Test [11] has as its target T4, Inhibitor of nuclear factor kappa-B kinase subunit epsilon (Homo sapiens). The following applies: at 1 µM.
Test [12] addresses T5, Serine/threonine-protein kinase Nek1 (Homo sapiens) (UniProt Q96PY6).
T5 sequence (whole entry): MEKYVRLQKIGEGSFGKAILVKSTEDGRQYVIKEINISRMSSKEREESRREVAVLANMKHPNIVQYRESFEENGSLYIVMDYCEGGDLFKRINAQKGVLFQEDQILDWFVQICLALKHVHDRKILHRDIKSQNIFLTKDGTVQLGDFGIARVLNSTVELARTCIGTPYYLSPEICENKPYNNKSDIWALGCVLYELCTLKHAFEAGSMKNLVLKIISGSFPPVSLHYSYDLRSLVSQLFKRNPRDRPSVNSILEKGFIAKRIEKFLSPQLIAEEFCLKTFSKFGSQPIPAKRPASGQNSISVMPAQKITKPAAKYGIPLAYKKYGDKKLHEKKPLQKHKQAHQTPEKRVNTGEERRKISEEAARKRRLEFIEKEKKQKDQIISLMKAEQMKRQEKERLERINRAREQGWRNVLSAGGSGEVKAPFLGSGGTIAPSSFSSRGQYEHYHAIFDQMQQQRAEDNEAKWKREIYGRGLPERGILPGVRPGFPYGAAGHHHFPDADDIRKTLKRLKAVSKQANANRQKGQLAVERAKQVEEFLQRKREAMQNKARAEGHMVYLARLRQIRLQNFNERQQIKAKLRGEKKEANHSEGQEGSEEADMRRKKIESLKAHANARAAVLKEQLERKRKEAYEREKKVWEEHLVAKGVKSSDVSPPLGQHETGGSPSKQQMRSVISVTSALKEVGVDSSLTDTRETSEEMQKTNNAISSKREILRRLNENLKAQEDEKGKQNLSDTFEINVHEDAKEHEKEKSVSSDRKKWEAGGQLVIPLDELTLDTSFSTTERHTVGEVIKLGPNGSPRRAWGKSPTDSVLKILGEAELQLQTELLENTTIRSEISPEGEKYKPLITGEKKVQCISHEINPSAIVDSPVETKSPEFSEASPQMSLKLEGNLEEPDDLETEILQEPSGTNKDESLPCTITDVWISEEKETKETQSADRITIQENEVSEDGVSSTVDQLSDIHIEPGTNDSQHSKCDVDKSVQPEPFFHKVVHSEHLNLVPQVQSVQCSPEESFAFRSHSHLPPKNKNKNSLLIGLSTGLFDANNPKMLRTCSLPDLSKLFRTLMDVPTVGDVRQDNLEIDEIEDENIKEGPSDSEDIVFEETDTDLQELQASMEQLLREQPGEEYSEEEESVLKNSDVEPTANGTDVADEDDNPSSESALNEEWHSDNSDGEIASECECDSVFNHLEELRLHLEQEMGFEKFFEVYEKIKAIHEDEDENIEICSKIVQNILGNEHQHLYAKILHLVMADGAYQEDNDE
The following applies: at 0.1 µM.

Test [13] addresses T5, Serine/threonine-protein kinase Nek1 (Homo sapiens). The following applies: at 1 µM.
In test [14] the target is T6, Serine/threonine-protein kinase Nek2 (Homo sapiens) (UniProt P51955).
T6 sequence (whole entry): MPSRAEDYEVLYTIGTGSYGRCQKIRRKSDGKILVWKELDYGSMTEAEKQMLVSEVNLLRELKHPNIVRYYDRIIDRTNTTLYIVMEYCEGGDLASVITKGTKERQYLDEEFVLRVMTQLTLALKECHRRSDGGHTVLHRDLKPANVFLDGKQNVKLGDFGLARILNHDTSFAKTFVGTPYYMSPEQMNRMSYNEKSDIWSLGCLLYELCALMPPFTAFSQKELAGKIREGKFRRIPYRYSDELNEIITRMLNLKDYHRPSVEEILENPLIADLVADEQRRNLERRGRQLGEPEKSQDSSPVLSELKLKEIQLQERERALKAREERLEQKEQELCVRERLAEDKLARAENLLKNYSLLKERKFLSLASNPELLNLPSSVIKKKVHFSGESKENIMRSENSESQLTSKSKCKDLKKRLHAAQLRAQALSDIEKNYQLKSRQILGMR
The following applies: at 0.1 µM.

The target in test [15] is T6, Serine/threonine-protein kinase Nek2 (Homo sapiens). As to conditions: at 1 µM.
Test [16] has as its target Serine/threonine-protein kinase Nek6 (Homo sapiens) (UniProt Q9HC98). The following applies: at 0.1 µM.
For test [17] the target is unchanged. The following applies: at 1 µM.
Test [18] deals with Serine/threonine-protein kinase Nek7 (Homo sapiens) (UniProt Q8TDX7). As to conditions: at 0.1 µM.
The target is the same in test [19]. As to conditions: at 1 µM.
Test [20] concerns the target T7, Serine/threonine-protein kinase Nek9 (Homo sapiens) (UniProt Q8TD19).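 Also: reported value is the mean percent inhibition of NEK9.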
T7 sequence (whole entry): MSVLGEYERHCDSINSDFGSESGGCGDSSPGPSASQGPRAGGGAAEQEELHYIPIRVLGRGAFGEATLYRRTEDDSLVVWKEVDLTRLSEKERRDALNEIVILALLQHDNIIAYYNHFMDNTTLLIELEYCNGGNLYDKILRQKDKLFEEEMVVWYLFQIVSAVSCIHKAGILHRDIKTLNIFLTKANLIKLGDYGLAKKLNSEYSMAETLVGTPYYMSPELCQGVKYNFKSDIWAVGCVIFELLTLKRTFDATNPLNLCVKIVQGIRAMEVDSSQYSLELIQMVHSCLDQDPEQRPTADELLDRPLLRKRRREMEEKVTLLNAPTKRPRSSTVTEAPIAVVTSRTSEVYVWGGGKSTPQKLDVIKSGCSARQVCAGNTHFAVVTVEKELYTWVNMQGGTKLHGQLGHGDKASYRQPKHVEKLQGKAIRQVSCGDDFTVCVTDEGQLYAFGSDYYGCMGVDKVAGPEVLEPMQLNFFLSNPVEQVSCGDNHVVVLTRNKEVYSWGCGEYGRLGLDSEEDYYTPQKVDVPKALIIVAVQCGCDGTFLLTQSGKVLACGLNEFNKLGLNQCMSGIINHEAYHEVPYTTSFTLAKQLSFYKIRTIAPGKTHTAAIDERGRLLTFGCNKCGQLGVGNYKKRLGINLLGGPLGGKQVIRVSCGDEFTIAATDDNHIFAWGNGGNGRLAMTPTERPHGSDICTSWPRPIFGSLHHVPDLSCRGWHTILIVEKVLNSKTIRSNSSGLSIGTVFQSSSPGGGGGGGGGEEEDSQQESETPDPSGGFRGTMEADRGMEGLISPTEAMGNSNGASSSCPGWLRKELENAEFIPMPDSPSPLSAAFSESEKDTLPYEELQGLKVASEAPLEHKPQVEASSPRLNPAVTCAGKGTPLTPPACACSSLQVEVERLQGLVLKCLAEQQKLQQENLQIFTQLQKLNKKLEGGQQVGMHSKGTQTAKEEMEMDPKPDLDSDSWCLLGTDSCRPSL
As to conditions: at 0.1 µM.

Each structure is given as a SMILES string.

A word on the inhibition: it is the drop in the measured response relative to a control, in per cent.

Serine/threonine-protein kinase Nek7 (Homo sapiens), sequence (Q8TDX7 whole entry, looked up): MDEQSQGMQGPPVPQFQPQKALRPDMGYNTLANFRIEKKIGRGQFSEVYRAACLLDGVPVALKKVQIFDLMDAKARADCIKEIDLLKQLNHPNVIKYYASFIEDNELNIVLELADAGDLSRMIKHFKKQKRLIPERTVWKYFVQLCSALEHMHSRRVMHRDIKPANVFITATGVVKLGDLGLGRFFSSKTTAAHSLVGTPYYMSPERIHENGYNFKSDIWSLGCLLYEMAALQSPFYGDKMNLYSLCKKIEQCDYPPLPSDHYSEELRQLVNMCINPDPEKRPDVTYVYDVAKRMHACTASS
Serine/threonine-protein kinase Nek6 (Homo sapiens), sequence (Q9HC98 whole entry): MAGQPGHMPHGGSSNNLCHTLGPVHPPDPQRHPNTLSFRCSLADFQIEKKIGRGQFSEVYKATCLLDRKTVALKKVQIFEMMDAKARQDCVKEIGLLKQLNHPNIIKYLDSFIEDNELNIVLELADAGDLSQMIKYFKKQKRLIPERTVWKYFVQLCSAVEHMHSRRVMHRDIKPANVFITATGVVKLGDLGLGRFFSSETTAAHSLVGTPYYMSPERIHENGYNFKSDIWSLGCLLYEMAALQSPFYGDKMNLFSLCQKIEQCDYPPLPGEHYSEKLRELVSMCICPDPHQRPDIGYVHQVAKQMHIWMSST
Casein kinase II subunit alpha (Homo sapiens), sequence (P68400 whole entry, looked up): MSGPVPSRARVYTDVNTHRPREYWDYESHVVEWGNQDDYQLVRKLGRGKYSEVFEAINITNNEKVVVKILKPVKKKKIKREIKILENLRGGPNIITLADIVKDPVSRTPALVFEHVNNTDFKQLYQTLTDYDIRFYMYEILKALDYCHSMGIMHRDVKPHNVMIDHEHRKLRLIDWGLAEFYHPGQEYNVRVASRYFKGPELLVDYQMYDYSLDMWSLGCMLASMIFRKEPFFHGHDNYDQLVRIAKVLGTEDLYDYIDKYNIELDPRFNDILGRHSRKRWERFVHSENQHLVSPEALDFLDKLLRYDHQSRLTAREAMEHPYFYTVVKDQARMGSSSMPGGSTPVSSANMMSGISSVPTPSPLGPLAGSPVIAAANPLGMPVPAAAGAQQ
Sphingosine kinase 1 (Homo sapiens), sequence (Q9NYA1 whole entry): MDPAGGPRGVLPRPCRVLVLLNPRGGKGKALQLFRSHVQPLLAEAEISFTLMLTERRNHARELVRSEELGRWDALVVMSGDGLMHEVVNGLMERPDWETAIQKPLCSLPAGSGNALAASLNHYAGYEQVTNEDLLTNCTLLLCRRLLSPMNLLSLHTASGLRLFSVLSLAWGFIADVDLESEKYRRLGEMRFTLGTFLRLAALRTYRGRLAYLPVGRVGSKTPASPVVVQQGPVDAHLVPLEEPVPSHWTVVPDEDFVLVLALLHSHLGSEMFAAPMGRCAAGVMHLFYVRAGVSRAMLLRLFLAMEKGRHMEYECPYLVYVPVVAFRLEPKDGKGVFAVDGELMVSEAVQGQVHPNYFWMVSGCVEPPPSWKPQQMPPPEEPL

As to `FC(F)(F)c1cccc(-c2nn3ncccc3c2-c2ccnc(Nc3ccc4c(c3)OCCO4)n2)c1`, the inhibition in test [1] is 1.14%; in [2] it was 0.13%; in [3], -0.65%; in test [4], 0.21%; in test [5] it was -1.98%; in [6] it was 3.23%. Further, the inhibition was 0.65% in test [7]; 2.71% in [8]; 0.36% in [9]; 2.48% in test [10]; 2.87% in [11]; 1.52% in test [12]. Besides, the inhibition in test [13] is 0.83%; in [14], 3.63%; in [15], 3.89%; in test [16] it was 0.6%; in test [17] it was -0.45%; in [18] it was 4.18%. Also, the inhibition in [19] was 2.91%; in test [20] it was 3.97%.
